# PI5P4Ka inh – blocks human PI5P4K alpha kinase activity; P48426; PI5P4Kalpha enzyme, ADP-Glo luminescence, 60 min; stronger effect = lower value; max response, %; 330,000 compounds, 1.2% hits; active means max response of -50% or lower; inconclusive means between -30% and -50%; inactive means -30% or higher; further: value at the top dose of about 77 µM
# Target sequence (P48426 whole entry, looked up): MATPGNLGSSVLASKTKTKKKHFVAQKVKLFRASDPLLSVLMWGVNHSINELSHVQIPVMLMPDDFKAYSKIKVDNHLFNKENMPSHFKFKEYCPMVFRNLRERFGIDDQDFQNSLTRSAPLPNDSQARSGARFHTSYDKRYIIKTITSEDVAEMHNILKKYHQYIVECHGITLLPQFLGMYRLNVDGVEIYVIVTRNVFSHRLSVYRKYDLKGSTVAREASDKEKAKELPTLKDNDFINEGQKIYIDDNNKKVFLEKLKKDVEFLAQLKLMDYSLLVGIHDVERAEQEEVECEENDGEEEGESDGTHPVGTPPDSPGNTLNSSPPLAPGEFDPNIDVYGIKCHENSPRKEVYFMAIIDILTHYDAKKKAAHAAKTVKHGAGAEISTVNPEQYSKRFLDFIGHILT
#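 ADP-Glo luminescence end-point after a 60 min room-temperature kinase reaction. PI5P4Kalpha and substrate in HEPES pH 7.4 buffer with EGTA, 0.1% CHAPS and 5% DMSO; ATP at 5 microM final.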
# Tb PFK block – T. brucei PFK enzyme inhibition; O15648; T. brucei PFK, ADP-Glo luminescence; 330,000 compounds, 0.17% hits; Potency, µM (top dose mostly 57.5 µM), without a hit: top-dose activity, negative = inhibition, actives largely listed as inhibitors;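 further: potency means the concentration at half of the fitted maximal effect; 0% = uninhibited 1x PFK enzyme wells and -100% = no-enzyme wells; nearly all actives have a fitted effect of over 60% in size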
#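 PFK 1.25 nM, F6P 0.5 mM, ATP 0.1 mM, 0.1 M TEA pH 8.0, 5 mM MgCl2, 0.01% Tween20, 0.1% BSA; 45 min RT. ADP-Glo readout. qHTS titration up to 57 uM; curves fitted, compounds curve-classed.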
# Pin1 inh – inhibitors of human Pin1 | Q13526 | Pin1 FP peptide displacement, HiFluor488, 10 min | Potency, µM (doses to about 115 µM), without a hit: at the highest dose activity, negative = inhibition, hits mostly inhibitors | 390,000 compounds, 0.009% hits; active means well fitted inhibition curve with a large enough effect in the polarisation, with a control signal flat, not every such curve was filed as active; inconclusive means small, poorly fitted or top-dose-only effect, or effect the other way, or a change in a side signal; inactive means no such curve, though single readings can be large or run the other way; the % refers to the polarisation; further: potency means the concentration at half of the fitted maximal effect
# Target sequence (Q13526 whole entry, looked up): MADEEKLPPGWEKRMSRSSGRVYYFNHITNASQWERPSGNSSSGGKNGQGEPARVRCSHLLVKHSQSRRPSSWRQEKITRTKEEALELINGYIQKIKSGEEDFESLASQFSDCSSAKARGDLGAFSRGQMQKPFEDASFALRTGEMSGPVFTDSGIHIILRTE
# PI4K2A block – inhibitors of human PI4K2A. Q9BTU6. purified PI4K2A, ADP-Glo luminescence, 1 h; stronger effect = lower value. activity change, negative = inhibition, % at 76.9 µM. 420,000 compounds, 0.13% hits. AID 1346378; in the data active means activity change below about -50%; inconclusive means mostly about -30% to -49%;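 further: -100% = wells without enzyme as full effect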
#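 PI4K2A activity was measured by ADP-Glo luminescence: enzyme (4 ug/mL stock) and phosphatidylinositol (1.2 mM stock) in Tris pH 7.5/MgCl2/EGTA/Triton X-100 buffer were reacted with ATP (300 microM stock) for one hour at ambient temperature.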
# PGK inhibitor – inhibitors of T. brucei phosphoglycerate kinase; P07378; PGK/GAPDH coupled, Kinase-Glo luminescence, 60 min; Potency, µM (titrated, usually from 57.5 µM), for inactives: top-dose activity change, negative = inhibition, hits mostly inhibitors; 380,000 compounds, 0.043% hits; further: potency means the concentration at half of the fitted maximal effect; nearly all actives have a fitted effect of over 60% in size
#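 Luminescent ATP detection (Kinase-Glo Plus) follows a 60-minute room-temperature incubation, with wells lacking PGK as controls. Buffer: 100 mM TEA (pH 7.6), 5 mM MgCl2, 0.01% Tween-20. Coupling enzyme GAPDH (100 nM final) supplies unstable 1,3-BPG in-well.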
# An asterisk follows results filed as active; i = inactive; ? = inconclusive; . = not tested or not shown; ! = not active in a repeat; [ ] = another dose, or the depositor's remark. This excerpt belongs to a sample that is enriched for hits. Unless noted, the call rests on the fitted dose curve; in most records, active means well fitted curve in the direction sought with a large enough effect; inconclusive means small, poorly fitted or top-dose-only effect, or another doubt; inactive means no such curve, though single readings can be large; an effect the other way counts as inactive or inconclusive. Unless noted, on the % scale 0 is the no-effect control and ±100 the full control effect.
SMILES,PI5P4Ka inh,Tb PFK block,Pin1 inh,PI4K2A block,PGK inhibitor
CC(C)C1Nc2ccc(C(=O)O)cc2C2C=CCC21 (stereo not given),?,-18%,?,-7,-6%
Cc1ccc(NC(=O)c2cc(NC(=O)/C=C\C(=O)O)ccc2N2CCCCC2)cc1,-69*,-1%,-2%,-3,-10%
COc1ccc(C(=O)O)cc1COc1ccc(NC(C)=O)cc1,.,.,0%,.,.
CC(C)CC(=O)N1CCC(C(=O)NCC2COc3ccccc3O2)CC1 (stereo not given),.,.,.,-3,.
Cc1ccc(C(=O)N/C(=C/c2ccco2)C(=O)Nc2cccc(C(=O)O)c2)cc1,-53*,?,?,-8,-3%
COc1cc(NC(=O)c2c3c(nc4ccccc24)CCC3)cc(OC)c1,-2,-2%,5%,5,-2%
Cc1cccc(NC(=O)CSc2nnc(-c3ccco3)c(-c3ccco3)n2)c1C,-77*,?,.,-28,-19%
Cc1ccc(-c2nn3c(C)nnc3s2)cc1NC(=O)c1ccc(-c2ccc(Cl)cc2Cl)o1,.,-5%,239%,5,-8%
CCN=C1S/C(=C\c2cn(C(C)=O)nc2-c2ccccc2)C(=O)N1CC,.,4%,4%,7,-10%
O=C(CNC(=O)c1ccccc1)N/N=C/C=C/c1ccccc1,-22,-4%,1%,2,-1%
O=C1C=C(N2CCOCC2)c2cccc3cccc1c23,-9,.,.,4,-4%
C/C=C\C=C/C(=O)Nc1cccc(C2=NOC3(C2)C[C@H](C(N)=O)N(C(=O)c2ccc(OC)cc2)C3)c1 (stereo not given in full),?,-4%,?,-26,0%
CCN1CCN(Cc2ccc(NC(=O)c3ccc(C)c(NC(=O)c4c[nH]c5cc(C(F)(F)F)ccc5c4=O)c3)cc2C(F)(F)F)CC1,-67*,1%,31%,-3,10%
COC(=O)CSc1ncnc2scc(-c3ccccc3)c12,3,2%,0%,5,i
O=C1C2CCCCC2C(=O)N1c1cccc(OS(=O)(=O)c2ccccc2)c1 (stereo not given),-1,0%,1%,-1,-4%
COc1ccc(-n2c(COc3ccc(Cl)cc3)nnc2SCC(=O)Nc2ccc(Oc3ccccc3)cc2)cc1,.,.,.,8,.
CC(=O)/C=C/C=C1/C2CCC(C2)C1(C)C (stereo not given),.,.,.,3,.
CCc1ccc(N=C2NC(=O)/C(=C/c3ccc(OCC(=O)O)c(OC)c3)S2)cc1,-75*,-13%,.,-5,i
O=C(CSc1nnc(-c2ccncc2)n1-c1ccccc1)Nc1ccc(C(=O)O)cc1,?,1%,0%,-2,0%
CCS(=O)(=O)C1=NN2C(=N)/C(=C\c3ccc(OCCOc4cccc(OC)c4)c(OC)c3)C(=O)N=C2S1,-78*,6%,?,-7,-17%
C/C(=N/NC(=O)CNC(=O)c1ccccc1F)c1ccc2c(c1)CCCC2,-67*,-1%,1%,-2,4%
O=C(NN=Cc1c[nH]c2ccccc12)NN=Cc1c[nH]c2ccccc12,-89*,.,.,1,-6%
O=S(=O)(N[C@H]1CCCC[C@@H]1N1CCOCC1)c1ccc(Cl)cc1,.,.,.,-2,.
CC(Nc1cccc2ccccc12)C(=O)N/N=C/c1ccc([N+](=O)[O-])cc1 (stereo not given),2,14%,-7%,-3,-3%
Cc1cccc([S+](=O)([O-])NC2CCN(C#N)CC2)c1,.,.,0%,.,.
SMILES,PI5P4Ka inh,Tb PFK block,Pin1 inh,PI4K2A block,PGK inhibitor
O=C(CSc1ncnc2nc[nH]c12)c1ccc(Cl)cc1,-55*,3%,0%,4,-3%
CC(C)(C)CC(C)(C)SSc1n[nH]c(=S)s1,-66*,.,.,31,-8%
CC(C)Oc1ccc(C(=O)Nc2nc3ccccc3[nH]2)cc1,-6,-3%,-2%,-56*,?
CCOc1cccc(CNc2ccc(O)cc2)c1OCc1ccccc1Cl,-19,0%,?,-53*!,-12%
Cc1c(Cl)cccc1NS(=O)(=O)c1ccc2c(c1)C1C=CCC1C(c1ccc(C(=O)O)cc1)N2 (stereo not given),-102*,-28%,?,-20,?
O=C(Nc1ccc(-c2nc3ncccc3o2)cc1)c1ccc(Br)o1,-12,2%,78%,-24,-8%
CCOC(=O)N1CCN(C(=O)C[C@H]2C[C@@]3(C(=O)OCC)CCCC4=C3N(CCC4)C2=O)CC1,.,.,.,0,.
CCCC(=O)OCCNc1cc(Sc2nc3ccccc3[nH]2)c2nonc2c1[N+](=O)[O-],-25,21µM*,32%,3,-10%
COc1ccc2nc(-c3ccc(N(C)C)cc3)sc2c1,.,.,13%,.,.
CCN1CCN(Cc2ccc(NC(=O)c3cc(NC(=O)c4cncc(-c5cccs5)c4)cc(OC)c3)cc2C(F)(F)F)CC1,-67*!,0%,24%,-3,3%
O=C(CSc1ccsc1[N+](=O)[O-])N1CCN(c2ccccc2)CC1,-57*,?,?,-11,-8%
C=CCNC(=O)CSc1nc2sccc2c(=O)n1-c1ccccc1,-60*,1%,?,-7,-6%
N#Cc1c(C#N)c(SSc2c(C#N)c(C#N)c(N)n2-c2ccccc2)n(-c2ccccc2)c1N,-81*,.,0%,1,1%
COc1ccc(CCNC(=O)C2CC(c3ccccc3F)=NO2)cc1 (stereo not given),-11,4%,-8%,4,-1%
Nc1ccc(N2CCCCC2)c2nonc12,-14,14%,.,-54*,?
Cn1ccsc1=NC(=O)c1ccc([N+](=O)[O-])o1,-60*,3%,?,-10,-10%
COc1ccc2ccccc2c1/C=N/N1C(=O)CSC1=S,-21,?,20%,-3,1%
O=C1CC(=O)N(C2CCCCC2)C(=O)N1c1ccccc1S(=O)(=O)Oc1ccccc1,-64*,.,.,-26,.
C/C=C\C=C/C(=O)Nc1cccc(C2=NOC3(C2)C[C@H](C(N)=O)N(C(=O)CC)C3)c1 (stereo not given in full),-4,2%,14%,-29,-6%
Cc1ccc(N=Cc2cc(Cc3ccccc3Cl)cc([N+](=O)[O-])c2O)c(O)c1,-69*,-5%,?,?,?
Cc1ccc(C(=O)Nc2nnc(-c3ccncc3)o2)cc1,-4,-1%,0%,-5,-4%
COc1ccc(CNC(=O)c2cc(-c3ccccc3)c(N3CCOCC3)s2)cc1OC,.,.,.,-8,.
CCN(CC)c1ccc(/C=C2/C(=O)c3ccc(C(=O)O)cc3C2=O)cc1,-92*,12%,?,-24,-25%
O=C(CCN1C(=O)/C(=C/c2ccco2)SC1=S)Nc1ccc(O)cc1C(=O)O,-63*,?,?,-2,?
C=CCN1C(=O)[C@@H](CC(=O)NCCC(C)C)[C@]2(C(=O)OC)CCCCC=C12,.,.,.,0,.
O=C1CCc2cc(S(=O)(=O)Nc3cccc(-c4ccccc4)c3)ccc2N1,.,.,-1%,.,.
COC(=O)C12C=C3CC(c4ccc(C(F)(F)F)cc4)=C3C(=O)N1Cc1[nH]c3ccccc3c1C2 (stereo not given),.,.,.,-9,.
CC1(C)CC2(CC(c3ccc(F)cc3)c3ccc(O)cc3O2)NC(=S)N1 (stereo not given),-8,4%,-4%,1,-6%

# From PubChem BioAssay
